Measured values taken from PubChem BioAssay (NCI).
Several values for one entry are separate records, joined by “and”; a condition that tells them apart may be missing. Equal values may be shown once. About 83,000 compounds went through this panel and 20% of them were active in at least one assay; those are over-represented in the sample as a whole.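 In brief: 96-well plates, 48 h treatment, single concentration, percent growth endpoint.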 A number with no mark means an inactive call. Activity calls are given as the source filed them. How the source made its calls: active means growth percent below 10; inactive means the rest.

Test system: NCI/ADR-RES ovarian
Assay: NCI-60 one-dose screen, 48 h (100 = growth as untreated, 0 = no growth, -100 = all killed)
Conditions: 10 µM unless noted

SMILES | growth
O=[N+]([O-])c1ccc2c(N=Nc3ccc4ccccc4c3O)c(O)cc(S(=O)(=O)O)c2c1 | 86.1%
O=C(Nc1cccc(Br)c1)Oc1ccc(Cl)c2cccnc12 | 6.36% [100 µM] (active)
Oc1c(Cl)cc(Cl)c2cccnc12 | 27.4% and 29.3%
COC(=O)[C@@]12OC[C@]34[C@H]([C@@H](O)[C@@H]1O)[C@@]1(C)[C@H](O)C(=O)C=C(C)[C@@H]1C[C@H]3OC(=O)C(OC(C)=O)[C@@H]24 (stereo partly specified) | 16%
CNC(=O)N/N=C/c1ccc([N+](=O)[O-])o1 | 108%
O=C1C2=C(Nc3cc([N+](=O)[O-])ccc3N2)OC1c1c2ccccc2cc2ccccc12 (stereo unspecified) | 38.3%
COc1cc(/C=C(/C)C[N+](=O)[O-])ccc1O | 102%
O=C(O)c1ccc2c3c(ncnc13)-c1ccccc1C2=O | 76.9%
Cc1ccc2nc(C[n+]3ccc4ccccc4c3)ccc2c1 | 104%
C=C(Cl)C(=NC(C)(C)C)Nc1ccccc1C | 107%
O=C1OCc2cccc3cccc1c23 | 108%
NC(N)=N/N=C/c1ccc([N+](=O)[O-])o1 | 99.5%
N#CSCc1c(Cl)cccc1Cl | 95.4%
CC(=O)ON=C1C=CC(=C(C#N)c2ccccc2)C=C1 | -10.8% (active)
CCCCCCCCCCCCCCCCCCOP(=O)([O-])OC1CC[N+](C)(C)CC1 | 73.5% and 54.9%
C[n+]1c(/C=C/c2ccc([N+](=O)[O-])cc2)ccc2ccccc21 | 102%
